The values that follow come from PubChem BioAssay AID589 (National Center for Advancing Translational Sciences (NCATS), 2007).

In all, about 59,000 compounds went through this assay and about 6,200 (11%) were called active. Roughly 9% stayed inconclusive and do not appear here. Cut-off read from the data, not from the text of the source: active = max dye-equivalent concentration above about 10 nM; inconclusive = mostly about 1.1 nM to 9.6 nM; inactive = weaker than that. Only a selection was taken, and actives are over-represented in it overall.

The test can be described thus: qHTS Assay for Spectroscopic Profiling in 4-MU Spectral Region. Conditions: compound autofluorescence, 340/450 nm, 4-MU equivalents; stronger effect = higher value. The method in brief:
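Intrinsic fluorescence at 340/450 nm (ex/em) was read after 15 min at room temperature in pH 8.0, 100 mM Tris. Each compound concentration expressed as 4-MU-equivalent concentration from a six-point 4-MU standard series on each plate.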
In the case of `C/C=C1\C(=O)C[C@@H]2[C@@H]3CCC4=CC(=O)CC[C@@]4(C)[C@H]3CC[C@@]12C`, the max dye-equivalent concentration was 12 nM (active).

As for `Cc1ccc(OCC(=O)Nc2ccc(-c3nnc(-c4ccco4)o3)cc2)cc1`, the max dye-equivalent concentration result is “inactive”.

For `CCCS(=O)(=O)N1CCN(C(=O)c2cccs2)CC1`, the max dye-equivalent concentration result is “inactive”.

Consider `O=C(O)c1cscn1`, for which the max dye-equivalent concentration result is “inactive”.

For the compound `COc1ccc2c(c1)CCc1c(C(=O)N3CCCC3)noc1-2`, the max dye-equivalent concentration entry was “inactive”.

For `CCOCCCNC(=O)c1c[nH]c2cc(C)ccc2c1=O`, the max dye-equivalent concentration result was “inactive”.

On to `COCCCNC(=O)CSc1nc2ccc(N3CCOCC3)cc2c(=O)n1CCc1ccccc1`, for which the max dye-equivalent concentration was 54 nM (active).

As for `CCOc1ccc2[nH]c(=O)c(CN(Cc3nnnn3Cc3ccccc3)CC3CCCO3)cc2c1` (centres undefined), the max dye-equivalent concentration was 120 nM (active).

Take `CC(=O)c1cccc(S(=O)(=O)N2CCC(n3nnc4cc(F)ccc43)CC2)c1`: the max dye-equivalent concentration result was “inactive”.

In the case of `CN(CCc1ccccn1)S(=O)(=O)c1ccc2c3c(cccc13)C(=O)N2`, the max dye-equivalent concentration was 790 nM (active).

In the case of `COc1ccc(N2C(=O)CCC(C(=O)N(C)C3CCCCC3)C2c2ccc(OC)c(OC)c2)cc1` (centres undefined), the max dye-equivalent concentration result was “inactive”.

In the case of `CCOC(=O)C1CCN(Cc2coc3ccc(Cl)cc3c2=O)CC1`, the max dye-equivalent concentration result was “inactive”.

In the case of `CC[C@]1(O)CC2CN(CCc3c([nH]c4ccccc34)[C@@](C(=O)OC)(c3cc4c(cc3OC)N(C=O)[C@H]3[C@@](O)(C(=O)OC)[C@H](OC(C)=O)[C@]5(CC)C=CCN6CC[C@]43[C@@H]65)C2)C1` (some centres undefined), the max dye-equivalent concentration result was “inactive”.

Regarding `CC1(C)SC2c3ccccc3C(=O)N2[C@@H]1C(=O)NCc1ccco1` (some centres undefined), the max dye-equivalent concentration entry was “inactive”.

Turning to `CC(C)N(C(=O)COC(=O)c1ccccc1C(=O)N1CCN(c2ccc(F)cc2)CC1)C(C)C`, the max dye-equivalent concentration entry is “inactive”.

On to `CC(=O)OC(C(=O)NC1CCCCC1)c1ccccc1` (centres undefined), for which the max dye-equivalent concentration result was “inactive”.

In the case of `Cc1cc(C)nc(N2CCN(c3ncnc4c3oc3ccccc34)CC2)n1`, the max dye-equivalent concentration entry is “inactive”.

For the compound `N#Cc1c(N)n(CCOC(=O)c2ccc(Cl)cc2)c2nc3ccccc3nc12`, the max dye-equivalent concentration is 600 nM (active).

Turning to `CCOC(=O)c1cc2n(c1C)-c1ccccc1C2=O`, the max dye-equivalent concentration result is “inactive”.

Regarding `Cc1cccc2cc(CN(Cc3cccs3)C(c3nnnn3C3CCCC3)C(C)C)c(=O)[nH]c12` (centres undefined), the max dye-equivalent concentration result is “inactive”.

On to `O=C(Nc1cccc(F)c1)N1CC2(CCN(C(=O)c3cnccn3)CC2)C1`, for which the max dye-equivalent concentration result is “inactive”.

With `Nc1nnnn1/N=C/c1cccs1`, the max dye-equivalent concentration entry is “inactive”.

Turning to `O=C(Nc1c(Cl)cccc1Cl)C1CCC1`, the max dye-equivalent concentration result is “inactive”.

`CCNCc1cc2cc(C)ccc2[nH]c1=O`: the max dye-equivalent concentration was 49 nM (active).

As to `FC(F)(F)c1nnc2sc(-c3ccco3)nn12`, the max dye-equivalent concentration entry is “inactive”.

`CCN(C(=O)CSc1ncn[nH]1)c1cccc2ccccc12`: the max dye-equivalent concentration result was “inactive”.

As to `CC(=O)c1ccc(-n2nnnc2SCC(=O)N2CCN(C(=O)c3ccco3)CC2)cc1`, the max dye-equivalent concentration result is “inactive”.

For the compound `O=C(COC(=O)c1ccc(Oc2ccccc2)cc1)Nc1nnc(-c2ccccc2)o1`, the max dye-equivalent concentration entry was “inactive”.

For `O=C(c1cc(C(F)(F)F)cc(C(F)(F)F)c1)N1CCC2(CCCN(c3ccccn3)C2)CC1`, the max dye-equivalent concentration result is “inactive”.

As for `Cn1c2c(c(=O)n(C)c1=O)C(c1ccc(O)cc1)Nc1ccccc1O2` (centres undefined), the max dye-equivalent concentration result was “inactive”.

In the case of `CCOC(=O)C1C(=O)OC2(CCCC2)C1C(=O)OCC` (centres undefined), the max dye-equivalent concentration entry is “inactive”.

As to `Oc1c(C(c2ccccn2)N2CCOCC2)ccc2cccnc12` (centres undefined), the max dye-equivalent concentration result is “inactive”.

On to `c1ccc2c(NCC3CCCO3)nc(-c3ccncc3)nc2c1` (centres undefined), for which the max dye-equivalent concentration result was “inactive”.

As for `COC(=O)c1ccc(C2NC(=O)NC(C)=C2C(=O)N(C)C)cc1` (centres undefined), the max dye-equivalent concentration result is “inactive”.

For `CC(=O)NC1=NC(=O)CS1`, the max dye-equivalent concentration result is “inactive”.

As for `CCn1nc(NC(=O)c2ccco2)c2cc3ccc(C)cc3nc21`, the max dye-equivalent concentration was 64 nM (active).

With `CC(NCCO)C(=O)C12CC3CC(CC(C3)C1)C2` (centres undefined), the max dye-equivalent concentration is 36 nM (active).

With `CCOc1ccc(NC(=O)CC2NCCNC2=O)cc1` (centres undefined), the max dye-equivalent concentration result was “inactive”.

Regarding `N#C/C=C1\Sc2ccccc2C(=O)N1CC(=O)N1CCN(S(=O)(=O)c2ccccc2)CC1`, the max dye-equivalent concentration was 18 nM (active).

Consider `O=C(CSc1nnc(-c2ccco2)n1Cc1ccccc1)NC(=O)NCc1ccco1`, for which the max dye-equivalent concentration result is “inactive”.

Turning to `Cc1ccc(CNC(=O)CN2CCN(Cc3ccc(Cl)cc3)C2=O)cc1`, the max dye-equivalent concentration entry was “inactive”.

`CCn1c(CSc2ncccn2)nnc1SCC(=O)N1c2ccccc2CC1C` (centres undefined): the max dye-equivalent concentration entry was “inactive”.

For `O=C(Nc1ccncc1)c1c(F)cccc1F`, the max dye-equivalent concentration result is “inactive”.

For `O=C(Nc1ccccc1F)C1C2C=CC3(O2)C1C(=O)N(c1cccnc1)C3C(=O)NC1CCCCC1` (centres undefined), the max dye-equivalent concentration result was “inactive”.

As for `CC(=O)Nc1ccc(-c2nn3c(C)nnc3s2)cc1C`, the max dye-equivalent concentration entry is “inactive”.

On to `Cc1nc(NCc2ccccc2)c(C(N)=O)c2c1COC(C)(C)C2`, for which the max dye-equivalent concentration was 100 nM (active).

With `COCCNC(=O)CN(C(=O)CCC(=O)Nc1cc(C)on1)c1ccc(C)cc1C`, the max dye-equivalent concentration entry is “inactive”.

`COc1ccc(CCn2c(-c3ccco3)nc3nc4ccccc4nc32)cc1OC`: the max dye-equivalent concentration was 40 nM (active).

With `COC(=O)Cn1cc(C(=O)c2cccs2)c2ccccc21`, the max dye-equivalent concentration result is “inactive”.

For the compound `CCN1C(=O)/C(=C2\SC(N3CCCCC3)=NC2=O)c2ccccc21`, the max dye-equivalent concentration was 18 nM (active).

On to `CCc1c(C)nc(N)n2c(SCC(=O)N3CCN(c4ccccc4)CC3)nnc12`, for which the max dye-equivalent concentration result was “inactive”.

Consider `CC1CC(c2ccccc2)n2nc(NC(=O)c3cccs3)nc2N1` (centres undefined), for which the max dye-equivalent concentration entry was “inactive”.

Turning to `C[C@H](CCC(=O)NCC(=O)O)[C@H]1CC[C@H]2[C@H]3[C@@H](C[C@@H](O)[C@]12C)[C@]1(C)CC[C@H](O)C[C@@H]1C[C@@H]3O`, the max dye-equivalent concentration entry is “inactive”.

In the case of `CCCOc1ccc(/C(O)=C2/C(=O)C(=O)N(CCN(C)C)C2c2ccc(OC)c(OC)c2)cc1` (centres undefined), the max dye-equivalent concentration entry was “inactive”.
